Myc binder – binders of human c-Myc, primary screen, biochemical, small molecule microarray, anti-His fluorescence; His-c-Myc binding; calls only; 17,000 compounds, 1.5% hits;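 active = spot fluorescence over background with P-value below 7% in all four replicate spots, showing protein binding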;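 note: score is binary with 100 for all four spots passing and 0 otherwise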
mut p53 SMM – binders of human mutant p53, primary screen, biochemical, small molecule microarray, anti-GST fluorescence; calls only; small molecule microarray binding; mutant tumor protein p53 (GST-tagged), Homo sapiens; 17,000 compounds, 0.4% hits;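 active = compounds whose four printed spots each glow above background more than chance allows, each with a p-value under 7%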
NFkB SMM – binders of NF-kB p50 subunit, primary screen, biochemical, small molecule microarray, anti-His fluorescence. anti-His fluorescence binding. 17,000 compounds, 1.3% hits. calls only. Nuclear factor NF-kappa-B p105 subunit (Homo sapiens), P19838;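 active = spot fluorescence over background significantly raised, with a chance value under 7% in all four replicate spots of the compound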;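 note: probe protein is his-tagged human p50 processed subunit at 1 µg/ml; raw spot fluorescence signals with no normalization applied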
STAT3 SMM – STAT3 binders, primary screen, biochemical, small molecule microarray, single point, set 2; AID 624138, 2012; Signal transducer and activator of transcription 3 (Homo sapiens), P40763; His-STAT3 binding, anti-His fluorescence; calls only; 17,000 compounds, 0.2% hits;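 active = compounds whose four printed spots each show fluorescence over background unusually high for their array block, chance value under 7%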
Target sequence (P40763 whole entry, looked up): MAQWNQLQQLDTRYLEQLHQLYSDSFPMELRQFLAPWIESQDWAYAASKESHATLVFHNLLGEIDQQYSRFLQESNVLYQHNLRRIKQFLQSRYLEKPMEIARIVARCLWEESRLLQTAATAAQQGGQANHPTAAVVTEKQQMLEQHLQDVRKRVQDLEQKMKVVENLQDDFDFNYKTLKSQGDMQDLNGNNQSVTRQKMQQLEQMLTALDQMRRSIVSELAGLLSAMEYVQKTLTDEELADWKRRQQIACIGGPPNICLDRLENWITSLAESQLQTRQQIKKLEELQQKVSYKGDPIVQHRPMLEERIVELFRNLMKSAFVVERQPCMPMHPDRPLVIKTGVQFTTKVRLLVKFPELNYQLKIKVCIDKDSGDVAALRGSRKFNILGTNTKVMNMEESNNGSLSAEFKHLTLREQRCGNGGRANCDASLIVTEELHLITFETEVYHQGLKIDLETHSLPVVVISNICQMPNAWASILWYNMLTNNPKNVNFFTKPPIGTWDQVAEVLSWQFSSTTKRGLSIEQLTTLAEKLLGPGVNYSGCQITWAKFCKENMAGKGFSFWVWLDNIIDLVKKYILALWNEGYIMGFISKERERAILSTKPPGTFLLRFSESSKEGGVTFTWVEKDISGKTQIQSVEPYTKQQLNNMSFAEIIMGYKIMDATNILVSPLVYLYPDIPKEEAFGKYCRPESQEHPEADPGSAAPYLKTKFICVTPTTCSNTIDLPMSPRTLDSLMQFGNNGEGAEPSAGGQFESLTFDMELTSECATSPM
Starred values were filed as active, the others as inactive; i = inactive; + = active, no number. In the library only some 2.1% were active in any assay of this set; here they are far more common.

SMILES | Myc binder | mut p53 SMM | NFkB SMM | STAT3 SMM
COc1ccc(NC(=O)N(C)C[C@@H]2Oc3ncc(-c4cccc(C(F)(F)F)c4)cc3C(=O)N([C@H](C)CO)C[C@@H]2C)cc1 | i | i | i | i
CC(C)NC(=O)N(C)C[C@H]1OCCCC[C@H](C)Oc2ccc(NC(=O)CCC(F)(F)F)cc2C(=O)N([C@H](C)CO)C[C@@H]1C | + | i | + | i
O=C(c1ccccc1)C(c1ccccc1)n1nnc2ccccc21 (configuration not stated) | i | i | i | i
O=C(CSc1nc2ccc(NC(=O)c3ccccc3)cc2s1)Nc1ccccc1C(F)(F)F | i | i | i | i
O=C(Cn1cnc2ccccc2c1=O)Nc1ccccc1Br | i | i | i | i
OC1[C@H](O)CO[C@@H](OC[C@H]2O[C@@H](OC/C=C/c3ccccc3)[C@H](O)[C@@H](O)[C@@H]2O)[C@H]1O (some centres not stated) | i | i | i | i
COC(=O)c1ccc(C)c(NC(=O)CN(c2ccc(F)cc2)S(C)(=O)=O)c1 | i | i | i | i
COc1ccc(Cl)cc1NC(=S)NCCn1cc(Cl)cn1 | + | i | i | i
CC(C)NC(=O)Nc1ccc2c(c1)C(=O)N([C@@H](C)CO)C[C@H](C)[C@@H](CN(C)Cc1ccccc1)OCCCC[C@@H](C)O2 | + | i | i | i
C[C@@H]1CCCCO[C@@H](CN(C)Cc2ccc(C(=O)O)cc2)[C@@H](C)CN([C@H](C)CO)C(=O)c2cc(NC(=O)Nc3ccc(F)cc3)ccc2O1 | i | i | i | i
N#CCCN(Cc1ccco1)C(=S)Nc1ccccc1 | i | i | i | i
C[C@H](CO)N1C[C@H](C)[C@@H](CN(C)C(=O)Nc2ccc(F)cc2)Oc2ccc(NS(=O)(=O)c3ccc(Cl)cc3)cc2CC1=O | i | i | i | i
O=C(CSc1nc2c(c(C(F)(F)F)n1)CCCC2)Nc1ccccc1 | i | i | i | i
O=C(Nc1ccccc1)N[C@H](Cc1ccccc1)Cn1cc(CN2C(=O)COC[C@H]2c2ccccc2)nn1 | i | + | i | i
C[C@H]1CCCCO[C@H](CN(C)C(=O)CCC(F)(F)F)[C@@H](C)CN([C@@H](C)CO)C(=O)c2cc(NS(C)(=O)=O)ccc2O1 | + | i | + | i
CN(C/C=C/c1ccccc1[N+](=O)[O-])CCc1ccccn1 | i | i | i | i
C[C@@H]1CCCCO[C@@H](CN(C)C(=O)Nc2cccc3ccccc23)[C@H](C)CN([C@H](C)CO)C(=O)c2cc(NC(=O)c3ccncc3)ccc2O1 | + | i | + | i
CCOC(=O)CSc1nc2c(c(=O)n1-c1ccccc1OC)C1(CCCC1)Cc1ccccc1-2 | i | i | i | i
C[C@@H]1CCCCO[C@@H](CN(C)C(=O)c2ccccc2)[C@@H](C)CN([C@H](C)CO)C(=O)c2cc(NC(=O)Nc3cccc4ccccc34)ccc2O1 | + | + | + | i
Cn1c2ccccc2c2nnc(SCCN3CCCCC3)nc21 | + | i | i | i
CC(C)(C)NS(=O)(=O)c1ccc(NC(=O)COc2ccc3ccccc3c2Br)cc1 | i | i | i | i
Cc1occc1-c1nnc2sc(-c3ccc(-c4ccccc4[N+](=O)[O-])o3)nn12 | i | + | i | i
C[C@H](CO)N1C[C@H](C)[C@H](CN(C)C(=O)Nc2cccc3ccccc23)Oc2ccc(NC(=O)Nc3cccc4ccccc34)cc2CC1=O | i | i | i | i
O=C(O)CCN1C(=O)c2cccc3c([N+](=O)[O-])ccc(c23)C1=O | + | i | i | i
COc1ccc(C#Cc2ccc3c(c2)[C@]2(C(=O)N3)[C@H](c3ccc(OCCO)cc3)N3[C@H](c4ccccc4)[C@H](c4ccccc4)OC(=O)[C@H]3[C@@H]2C(=O)Nc2nc3ccccc3s2)cc1 | i | i | + | i
SMILES | Myc binder | mut p53 SMM | NFkB SMM | STAT3 SMM
Cc1ccc(Cl)cc1N(CC(=O)O)S(C)(=O)=O | + | i | + | i
C[C@@H]1O[C@@H](O[C@H]2[C@H](O[C@H]3[C@H](O)[C@@H](C(=O)O)O[C@@H](O[C@H]4CC[C@@]5(C)C(CC[C@]6(C)C5CC[C@]57OC[C@@]8(CCC(C)(C)CC85)[C@H](O)C[C@]76C)C4(C)C)[C@@H]3O[C@@H]3O[C@H](CO)[C@@H](O[C@@H]4OC[C@@H](O)[C@H](O)[C@H]4O)[C@H](O)[C@H]3O)O[C@H](CO)[C@H](O)[C@@H]2O)[C@H](O)[C@H](O)[C@H]1O (some centres not stated) | + | i | + | i
C[C@@H]1CN([C@@H](C)CO)C(=O)c2cc(NC(=O)c3ccncc3)ccc2O[C@@H](C)CCCCO[C@@H]1CN(C)C(=O)CCC(F)(F)F | i | i | + | i
CC(C)OC(=O)c1cn(Cc2c(F)cccc2F)c2sc(-c3ccc(NC(=O)C(C)C)cc3)c(CN(C)Cc3ccccc3)c2c1=O | + | i | + | i
C[C@@H]1CCCCO[C@@H](CN(C)C(=O)Nc2ccc(C(F)(F)F)cc2)[C@@H](C)CN([C@H](C)CO)C(=O)c2cc(NS(C)(=O)=O)ccc2O1 | i | i | i | i
N#Cc1cc(C#N)c(SCCN2CCOCC2)nc1N | i | + | i | i
C=CCN1Cc2ccccc2[C@@H]2OC(c3ccc(OCCCO)cc3)=N[C@]2(CCC(=O)OC(C)(C)C)C1=O | i | i | + | i
C[C@@H]1CCCCO[C@H](CN(C)C(=O)Nc2ccc(C(F)(F)F)cc2)[C@@H](C)CN([C@@H](C)CO)C(=O)c2cc(NC(=O)Cc3ccccc3)ccc2O1 | i | + | + | i
CCOC(=O)CSc1nnc2c3ccccc3n(C)c2n1 | i | i | i | i
C[C@H]1CCCCO[C@H](CN(C)C(=O)CCC(F)(F)F)[C@@H](C)CN([C@@H](C)CO)C(=O)c2cc(NC(=O)c3ccncc3)ccc2O1 | i | i | i | i
CC(C)(C)[C@@H]1C=C(C(=O)O)O[C@H](OCc2ccc(CO)cc2)C1 | i | i | + | i
CC1CC(=O)C2C(O)(C1)CC(O)C13OC21C(=O)c1cccc(O)c1C3O (configuration not stated) | i | i | i | i
Cc1ccc([N+](=O)[O-])cc1NC(=O)CCN1C(=O)c2ccccc2C1=O | i | i | i | i
CC(C)NC(=O)N(C)C[C@H]1OCCCC[C@H](C)Oc2ccc(NC(=O)Nc3ccc(C(F)(F)F)cc3)cc2C(=O)N([C@H](C)CO)C[C@H]1C | i | i | + | i
C[C@H]1CCCCO[C@H](CN(C)C(=O)C2CCCCC2)[C@@H](C)CN([C@@H](C)CO)C(=O)c2cc(NS(=O)(=O)c3ccccc3)ccc2O1 | + | i | + | i
C[C@H](CO)N1C[C@H](C)[C@H](CN(C)C(=O)CCC(F)(F)F)OCCCC[C@H](C)Oc2ccc(NS(=O)(=O)c3ccccc3)cc2C1=O | + | i | + | i
C[C@H]1CCCCO[C@@H](CN(C)CC2CCCCC2)[C@@H](C)CN([C@@H](C)CO)C(=O)c2cc(NC(=O)C3CCCCC3)ccc2O1 | i | i | + | i
COC(=O)C(CC#Cc1ccc2c(c1)[C@]1(C(=O)N2)[C@H](C(N)=O)[C@H]2C(=O)O[C@H](c3ccccc3)[C@H](c3ccccc3)N2[C@@H]1c1ccc(O)cc1)C(=O)OC | i | i | i | i
C[C@H]1O[C@@H](O[C@H]2CC[C@@]3(C)C(CC[C@]4(C)C3CC=C3C5CC(C)(C)CC[C@]5(C(=O)O)CC[C@]34C(=O)O)C2(C)C)[C@H](O)[C@@H](O)[C@@H]1O (some centres not stated) | i | i | i | i

Assay outcomes deposited in PubChem by Broad Institute.
